28 compounds from PubChem BioAssay (NCI) can be followed below.

What all share (test): NCI-60 one-dose screen, 48 h (100 = growth as untreated, 0 = no growth, -100 = all killed)
Conditions in all cases: 10 µM

Assay [1] relates to NCI-H23 lung.
Assay [2] has as its system NCI-H226 lung.
Assay [3] relates to NCI-H322M lung.
Assay [4] deals with HOP-62 NSCLC.
Assay [5] deals with NCI-H460 lung.
The test system of assay [6] is HOP-92 NSCLC.
In assay [7] the test system is NCI-H522 lung.
For assay [8], the system named is A549/ATCC NSCLC.
For assay [9], the system named is 786-0 renal.
Assay [10] has as its system COLO 205 colon.

Structures are written as SMILES. About 83,000 compounds went through this panel and 20% of them were active in at least one assay; those are over-represented in the sample as a whole.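 Cells were grown in 96-well plates and exposed to the test compound at a single concentration for 48 hours; results are reported as percent growth, with values below 10 considered active.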 A number with no mark means an inactive call. The source made the active and inactive calls.

For the compound `CCc1c(C)[nH]c(=O)c(C(N)=O)c1C#N`, the growth in assay [1] was 107%; in [2], 117%; in [3] it was 104%; in [4] it was 96.7%; in assay [5], 106%; in assay [6], 109%. Further, the growth in assay [7] was 80.5%; in assay [8], 89.4%; in assay [9], 96.2%; in assay [10] it was 110%.

Regarding `O=C(NCCCl)c1cc(Cl)cc(Cl)c1`, the growth is 103% in [1]; 102% in assay [2]; 98.2% in assay [3]; 109% in [4]; 113% in assay [5]; 109% in assay [6]. In addition, the growth is 92.8% in [7], 90.7% in assay [8], 102% in assay [9] and 112% in assay [10].

`Cc1nc2sccn2c1-c1csc(Nc2cccc(Cl)c2C)n1`: the growth is 52.1% in [1]; 57.3% in [2]; 81% in assay [3]; 79.3% in [4]; 61.2% in assay [5]; 16.3% in [6]. Also, the growth in [7] was 41.8%; in assay [8], 37.5%; in [9] it was 63.3%; in assay [10] it was 69.7%.

Regarding `Cc1ccccc1[P+](Cc1ccccc1)(c1ccccc1)c1ccccc1`, the growth in assay [1] is 9.83% (active); in assay [2], 39.5%; in assay [3], 42.3%; in assay [4], 32.3%; in assay [5] it was 17.5%; in assay [6] it was -21.8% (active). The growth in assay [7] was -15.8% (active); in assay [8] it was 19.7%; in assay [9] it was 43.7%; in assay [10] it was -56% (active).

For the compound `CC1(C)CC(OCCCC[P+](c2ccccc2)(c2ccccc2)c2ccccc2)CC(C)(C)N1O`, the growth in assay [1] was 4.57% (active); in assay [2] it was 12.7%; in assay [3], 9.8% (active); in assay [4], 13.3%; in assay [5], 2.69% (active); in assay [6] it was -41.4% (active). In addition, the growth in assay [7] is -14.3% (active); in assay [8], 6.09% (active); in [9], -12.4% (active); in [10], -55.3% (active).

Take `CC1=CC2OC34COC3CC(OC(=O)C(F)(F)F)C4(C)C2(C)CC1` (stereo not given): the growth in assay [1] was 110%; in [2], 98.7%; in [3], 96.1%; in assay [4] it was 97.4%; in [5], 104%; in assay [6], 104%. Further, the growth is 103% in [7], 97.8% in assay [8], 101% in assay [9] and 99.7% in assay [10].

Turning to `CCCCNC(=O)Oc1ccc(/C(=C(\C)c2ccc(OC)cc2)c2ccc(OCCN3CCCCC3)cc2)cc1`, the growth in assay [1] was 68.4%; in [2] it was 96.5%; in [3], 87.6%; in assay [4] it was 69.1%; in assay [5], 34.6%; in assay [6], 47.2%. Moreover, the growth was 74% in [7], 47.5% in assay [8], 17.1% in [9] and -7.56% (active) in assay [10].

For the compound `CCCCCCOc1ccc(/C=C/C(=O)c2ccc(B(O)O)cc2)cc1`, the growth in assay [1] is 76.2%; in assay [2], 75.6%; in assay [3] it was 85.9%; in assay [4], 89.8%; in assay [5], 91.7%; in [6], 5.7% (active). Further, the growth in [7] was 66.1%; in [8], 75.7%; in assay [9], 73%; in assay [10] it was 103%.

Consider `CCOC(=O)c1c(Cl)c2c(n1Cc1cccc(OC)c1)-c1oncc1CC2`, for which the growth in assay [1] was 50.5%; in [2], 56.9%; in assay [3] it was -7.41% (active); in assay [4] it was 37.5%; in assay [5], 9.8% (active); in assay [6] it was 31%. The growth in assay [7] is 5.7% (active); in assay [8] it was 45%; in assay [9], 33.7%; in assay [10] it was 19.9%.

Take `COc1cc(C2C(C#N)=C(c3c[nH]c4ccccc34)Nc3nc(N)[nH]c(=O)c32)cc(OC)c1OC` (stereo not given): the growth in [1] was 80.7%; in [2], 86.3%; in assay [3], 104%; in assay [4], 82.9%; in [5] it was 106%; in [6], 47.8%. In addition, the growth was -11.7% (active) in assay [7], 105% in assay [8], 100% in assay [9] and 65% in assay [10].

In the case of `N#Cc1c(-c2ccccc2)nc(SCC(=O)N2CCOCC2)[nH]c1=O`, the growth in assay [1] is 104%; in assay [2], 98%; in assay [3], 98.1%; in assay [4], 83.7%; in assay [5] it was 105%; in assay [6], 88.9%. The growth in [7] was 83.6%; in assay [8], 101%; in assay [9], 100%; in assay [10] it was 105%.

Consider `CNC(=O)c1cc(Oc2ccc(NC(=O)Nc3ccc(Cl)c(OC4CCCCC4)c3)c(F)c2)ccn1`, for which the growth was 21.4% in [1]; 48.4% in [2]; 75.8% in [3]; 70.5% in assay [4]; 37.9% in [5]; 36% in assay [6]. Further, the growth in assay [7] is 9.84% (active); in [8], 26.6%; in assay [9], 90.4%; in assay [10] it was 33.2%.

For the compound `Cc1ccc2oc(=O)cc(/C(=C3/C=CC=N3)c3ccc[nH]3)c2c1`, the growth was 9.51% (active) in assay [1]; -7.14% (active) in assay [2]; 25.4% in [3]; -11.3% (active) in assay [4]; -2.31% (active) in assay [5]; 7.28% (active) in assay [6]. The growth is -33.2% (active) in assay [7], -21% (active) in assay [8], 3.15% (active) in assay [9] and -53.6% (active) in [10].

Turning to `Fc1ccc(-c2cc(C(Cl)Cl)no2)cc1`, the growth is 95.5% in assay [1]; 87.2% in [2]; 93.4% in assay [3]; 98.2% in assay [4]; 101% in [5]; 99.4% in [6]. Moreover, the growth was 114% in assay [7], 122% in assay [8], 110% in [9] and 115% in [10].

On to `CC(C)/C(=N/O)c1ccccc1`, for which the growth in assay [1] was 103%; in [2], 104%; in assay [3], 133%; in [4] it was 116%; in assay [5], 120%; in assay [6], 91.3%. Also, the growth was 90.8% in [7], 111% in assay [8], 88.2% in [9] and 115% in [10].

As for `CC(=O)Nc1ccc(Sc2ccc(NC(C)=O)cc2)cc1`, the growth in assay [1] is 94.1%; in assay [2] it was 101%; in [3], 110%; in assay [4] it was 70.7%; in assay [5], 105%; in [6], 83.1%. The growth in assay [7] was 75.7%; in [8], 80%; in assay [9], 94%; in assay [10], 101%.

Regarding `COc1nc2c(c(=O)[nH]1)C(c1ccc(Oc3ccnc4cc(Cl)ccc34)c(OC)c1)C=C(c1cc(OC)c(OC)c(OC)c1)N2` (stereo not given), the growth is 95.3% in [1]; 96.6% in assay [2]; 95.2% in assay [3]; 116% in assay [4]; 102% in [5]; 82.1% in assay [6]. In addition, the growth was 93.3% in assay [7], 101% in assay [8], 95% in [9] and 102% in assay [10].

Consider `COc1ccc(S(=O)(=O)Nc2cc(/C=C\c3cc(OC)c(OC)c(OC)c3)ccc2OC)cc1`, for which the growth is 27.6% in [1]; 11.8% in assay [2]; 23.8% in assay [3]; 48.7% in assay [4]; 5.27% (active) in [5]; 12.7% in [6]. The growth in [7] was -27.9% (active); in [8] it was 18%; in assay [9], 19%; in [10] it was -59.2% (active).

Consider `O=C(NCc1cn(Cc2cccc(Oc3ccccc3)c2)nn1)c1cccnc1Nc1ccccc1`, for which the growth in assay [1] is 51.9%; in assay [2], 61.5%; in assay [3], 76.9%; in assay [4], 54.8%; in assay [5], 27%; in assay [6], 34.9%. Further, the growth was 54.5% in assay [7], 50.6% in assay [8], 51.4% in [9] and 69.9% in assay [10].

Consider `COc1ccc(Nc2nc(NCc3ccccc3)c3ccccc3n2)cc1`, for which the growth in assay [1] was 77.3%; in assay [2] it was 6.99% (active); in assay [3], 41.1%; in assay [4], -48% (active); in assay [5], 3.09% (active); in assay [6], -4.85% (active). For the same compound, the growth was 50.1% in assay [7], 21.9% in assay [8], 33.9% in [9] and 43.6% in assay [10].

`COc1cc([C@@H]2c3cc4c(cc3[C@H](SC(=N)N)[C@H]3COC(=O)[C@H]23)OCO4)cc(OC)c1OC`: the growth was 13.7% in assay [1]; 0.754% (active) in assay [2]; 13% in [3]; 51.4% in assay [4]; 5.84% (active) in [5]; 68.5% in assay [6]. For the same compound, the growth in assay [7] is -7.12% (active); in [8], 18.3%; in assay [9] it was 10.3%; in [10], -67.2% (active).

For the compound `O=S(=O)(NC1c2ccccc2Oc2ccccc21)c1cc(Cl)ccc1Cl`, the growth in [1] is 97.6%; in assay [2], 83.4%; in assay [3] it was 90%; in [4], 89.4%; in assay [5], 105%; in assay [6] it was 60.2%. For the same compound, the growth is 29.5% in [7], 97.1% in assay [8], 84.6% in assay [9] and 98.9% in assay [10].

As to `CC1(C)CC(=O)c2c(nc3ccc(Cl)cc3c2-c2ccccc2)C1`, the growth in assay [1] was 89.9%; in assay [2], 97.6%; in [3], 103%; in assay [4], 92.1%; in assay [5], 90.1%; in assay [6] it was 45.6%. Further, the growth was 73% in assay [7], 95.7% in assay [8], 101% in [9] and 94.5% in [10].

`CC(=O)/C(=C\c1ccc(Cl)cc1)c1ccccc1`: the growth was 20.1% in [1]; 8.66% (active) in [2]; 49.1% in assay [3]; 32% in assay [4]; 6.31% (active) in [5]; -0.736% (active) in assay [6]. Moreover, the growth was -1.57% (active) in [7], 17.1% in [8], 22.9% in assay [9] and -40.5% (active) in assay [10].

`COCc1cc2c(cc1Br)OCO2`: the growth in assay [1] was 96.7%; in assay [2], 95.5%; in [3], 96.5%; in assay [4], 87.3%; in assay [5], 106%; in [6] it was 102%. For the same compound, the growth in assay [7] is 88.6%; in assay [8], 88.4%; in assay [9], 102%; in assay [10], 102%.

Take `Brc1ccc(-c2cn3ccnc3c(-c3ccc(Br)cc3)n2)cc1`: the growth in [1] was 59.8%; in [2] it was 70.6%; in [3], 86.7%; in assay [4], 33.2%; in [5] it was 16.8%; in assay [6], 55.8%. Moreover, the growth in assay [7] is -14.9% (active); in assay [8], 31.9%; in assay [9], 57.8%; in assay [10], 7.83% (active).

Take `O=C(NNc1nc(N2CCCC2)nc(N2CCCC2)n1)c1ccccc1`: the growth in assay [1] is 99.3%; in [2], 107%; in assay [3], 94.9%; in [4] it was 101%; in assay [5], 117%; in [6] it was 83.5%. In addition, the growth is 94.2% in [7], 104% in assay [8], 121% in assay [9] and 109% in [10].

Take `COc1cc(C2c3cc4c(cc3C(O)C(CO)C2CO)OCO4)cc(OC)c1OC` (stereo not given): the growth in assay [1] is 43.2%; in [2], 40.4%; in assay [3], -0.279% (active); in assay [4], 40.7%; in [5], 4.74% (active); in [6], 65.4%. In addition, the growth in assay [7] is 3.32% (active); in [8] it was 47.4%; in assay [9] it was 39.1%; in assay [10], -3.75% (active).
